Compound activity as filed in PubChem BioAssay.
An excerpt weighted towards active compounds, which were near 10% of everything screened.
NPR1 antag = human Npr1 receptor antagonism; P16066; HEK293 hNpr1 GloSensor cGMP, ANP-stimulated luminescence; Potency, µM (highest dose often 46.3 µM), inactives show at the top dose activity change, negative = inhibition, actives largely listed as inhibitors; hit rate 1.6% among 76,000; AID 1347048; calls by dose curve; also: % is scaled to controls: 0 for no effect and ±100 for the full control effect; nearly all actives have a fitted effect of over 60% in size
Target sequence (P16066 whole entry, looked up): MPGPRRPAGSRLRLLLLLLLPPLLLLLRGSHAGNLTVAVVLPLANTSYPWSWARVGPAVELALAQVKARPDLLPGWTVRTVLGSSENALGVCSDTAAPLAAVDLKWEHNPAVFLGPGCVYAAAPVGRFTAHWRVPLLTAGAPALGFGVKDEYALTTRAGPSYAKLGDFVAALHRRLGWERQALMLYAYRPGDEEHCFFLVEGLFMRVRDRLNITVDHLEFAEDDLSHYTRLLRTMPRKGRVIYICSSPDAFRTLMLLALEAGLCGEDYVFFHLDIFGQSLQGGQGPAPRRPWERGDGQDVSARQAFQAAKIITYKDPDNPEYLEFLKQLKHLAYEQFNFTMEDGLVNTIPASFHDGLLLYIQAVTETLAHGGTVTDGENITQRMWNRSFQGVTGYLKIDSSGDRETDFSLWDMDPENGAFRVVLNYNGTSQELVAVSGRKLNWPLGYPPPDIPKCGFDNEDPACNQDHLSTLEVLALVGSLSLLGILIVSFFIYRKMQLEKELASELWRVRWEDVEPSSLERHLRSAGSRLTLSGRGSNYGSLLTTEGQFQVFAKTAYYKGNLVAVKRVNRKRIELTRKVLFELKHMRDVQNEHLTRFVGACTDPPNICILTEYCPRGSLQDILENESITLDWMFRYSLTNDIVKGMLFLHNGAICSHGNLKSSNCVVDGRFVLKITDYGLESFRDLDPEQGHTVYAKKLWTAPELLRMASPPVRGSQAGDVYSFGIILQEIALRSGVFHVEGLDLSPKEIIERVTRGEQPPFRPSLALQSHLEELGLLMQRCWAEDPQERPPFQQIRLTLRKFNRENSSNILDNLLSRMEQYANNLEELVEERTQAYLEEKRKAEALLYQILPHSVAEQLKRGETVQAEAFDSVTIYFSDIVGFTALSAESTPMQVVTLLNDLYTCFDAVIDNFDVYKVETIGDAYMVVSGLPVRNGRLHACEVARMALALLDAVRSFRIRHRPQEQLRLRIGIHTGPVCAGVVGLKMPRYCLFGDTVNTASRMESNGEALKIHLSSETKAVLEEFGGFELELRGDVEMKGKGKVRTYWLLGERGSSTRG
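HEK293 cells stably expressing human Npr1 and cGMP GloSensor pGS-40F, loaded 2 h with 2% GloSensor reagent, given compound 30 min at room temperature. Luminescence read before and 20 min after 0.1 nM hNppA.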
NIH3T3 tox = cytotoxic compounds in NIH 3T3 cells; AID 1345082; NIH 3T3 viability, CellTiter-Glo ATP luminescence, 48-72 h; hit rate 4.3% among 94,000; Potency, µM (series often up to 96.7 µM), for the others: at the highest dose activity change, negative = cytotoxicity, most hits filed as inhibitors; also: % is scaled to controls: 0 for no effect and ±100 for the full control effect; nearly all actives have a fitted effect of over 55% in size
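Mouse fibroblast NIH 3T3 cells, 400 per well, received compound via pintool and were incubated for 48 or 72 hr prior to CellTiter-Glo ATP luminescence measurement.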
HEK293 tox = cytotoxic compounds in HEK 293 cells. HEK 293 viability, ATP luminescence (CellTiter-Glo), 48-72 h. Potency, µM (highest dose often 115 µM), inactives show at the highest dose activity change, negative = cytotoxicity, most hits filed as inhibitors. hit rate 6.6% among 94,000; also: % is scaled to controls: 0 for no effect and ±100 for the full control effect; nearly all actives have a fitted effect of over 60% in size
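Luminescence from cellular ATP, measured with CellTiter-Glo, indicates HEK 293 viability. Cells plated at 250 cells/well are treated with compound for 48 or 72 hr at 37 degree Celsius before reagent addition.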
GPT2 inhibitor = inhibitors of human GPT2 alanine aminotransferase; hit rate 0.25% among 100,000; Recombinant GPT2, coupled pyruvate oxidase/HRP Amplex Red fluorescence; Potency, µM (top dose mostly 57.7 µM), without a hit: top-dose activity change, negative = inhibition, hits mostly inhibitors; AID 1671188; also: % is scaled to controls: 0 for no effect and ±100 for the full control effect; nearly all actives have a fitted effect of over 60% in size
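GPT2 10ng/uL, a-KG 250uM, L-Ala 2mM, HEPES pH7.5 + 0.0001% Tween; 30 min RT. Then Amplex mix (PO/HRP/ThPP), 30 min RT dark, fluorescence. AOA 50uM used as positive control.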
FLuc inh-1 = inhibitors of firefly (Photinus pyralis) luciferase | P08659 | AID 1347043 | hit rate 2.5% among 76,000 | purified P. pyralis luciferase, luminescence, biochemical | Potency, µM (top dose mostly 115 µM), actives largely listed as inhibitors; also: % is scaled to controls: 0 for no effect and ±100 for the full control effect; nearly all actives have a fitted effect of over 65% in size
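Biochemical qHTS: compound (6-point titration) added to 10uM D-luciferin plus 10uM ATP in Tris acetate pH 7.5 buffer with Mg, Tween-20 and BSA, then purified enzyme at 10nM; light output imaged.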
FLuc SDR -ATP = firefly luciferase binding stabilization, ATP absent; Potency, µM (highest dose often 32.7 µM), for inactives: at the top dose activation (signal gain), hits mostly activators; shares compounds with FLuc inh-1; hit rate 7.8% among 1,300; Purified FLuc-C-HiBiT, Nano-Glo HiBiT luminescence, no ATP; also: nearly all actives have a fitted effect of over 55% in size
FLuc SDR ATP = binders stabilizing firefly luciferase, plus ATP; Potency, µM (top dose mostly 32.7 µM), inactives show at the top dose activation (gain of signal), most hits filed as activators; shares compounds with FLuc inh-1; AID 1963319; hit rate 8.7% among 1,300; purified FLuc-C-HiBiT + ATP, HiBiT complementation luminescence;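 also: signal reports ligand binding via conformational change of the enzyme rather than luciferase catalysis; % of control where 0% means no effect; nearly all actives have a fitted effect of over 55% in size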
FLuc inh-2 = firefly luciferase enzyme inhibition | hit rate 42% among 1,300 | shares compounds with FLuc inh-1 | purified FLuc-C-HiBiT enzyme, luciferin luminescence | Potency, µM (highest dose often 32.7 µM), for the others: at the top dose activity change, negative = inhibition, most hits filed as inhibitors; also: % is scaled to controls: 0 for no effect and ±100 for the full control effect; nearly all actives have a fitted effect of over 70% in size
Starred values were filed as active, the others as inactive; i = inactive; ? = inconclusive; . = no result given; [ ] = another dose, or the depositor's remark. Unless noted, calls follow the shape of the dose curve; as a rule, active = well fitted curve in the direction sought with a large enough effect; inconclusive = small, poorly fitted or top-dose-only effect, or another doubt; inactive = no such curve, though single readings can be large; an effect the other way counts as inactive or inconclusive. Potency is read from the fitted curve at half-maximal effect.

SMILES	NPR1 antag	NIH3T3 tox	HEK293 tox	GPT2 inhibitor	FLuc inh-1	FLuc SDR -ATP	FLuc SDR ATP	FLuc inh-2
CN(C)c1ccc(CN2CCNc3cc(-c4ccccc4)ncc3C2)cc1	-3.1%[70.6 µM]	?	?	i	i	.	.	.
CCOc1cccc(-c2nc(C3CCOC3)no2)c1 (centres undefined)	0.7%	0.8%	i	3.6%	12.6µM*	13.0%	10.9%	-2.7%
O=C(NCc1ccncc1)C1CCN(C(=O)c2ncn3c2COC(c2ccccc2)C3)CC1 (centres undefined)	?	-14.4%	-1.8%	-0.9%	2.82µM*	20.3%	0.881µM*	1.76µM*
CN(C)C[C@@H]1CN(S(C)(=O)=O)C[C@H]1NC(=O)c1cccn1C	-1.7%	i	i	i	i	.	.	.
CCCCOc1ccc(C(=O)Nc2ccc(-c3nc4ccccc4s3)cc2C)cc1	.	.	.	.	.	17.8%	10.3%	-0.4%
Fc1cccc(-c2cnc(Nc3cncnc3)c3c2CCO3)c1	4.6%[70.6 µM]	-24.4%[138 µM]	?	i	i	.	.	.
O=C1Nc2ccccc2C(=O)N2CC[C@H](NS(=O)(=O)c3cccs3)[C@@H]12	5.6%[70.6 µM]	-22.1%[174 µM]	-11.1%[172 µM]	-0.1%[88.5 µM]	i	.	.	.
Cc1cccc(-c2noc([C@@H]3Cc4nc[nH]c4CN3C(=O)c3ccc(F)cc3)n2)c1	-7.6%[70.6 µM]	?	?	i	i	.	.	.
O=C(O)C1CCc2nc(N3CCN(C(=O)C4CCC4)CC3)sc2C1 (centres undefined)	-1.3%	?	-1.3%	i	6.31µM*	12.5%	?	8.81µM*
CC(C)NC(=O)C1CCN(C(=O)c2ncn3c2COC(c2ccccc2)C3)CC1 (centres undefined)	0.0%	-11.8%	-8.2%	i	3.55µM*	12.9%	4.42µM*	3.51µM*
O=C(Nc1cccc(-c2nc3ccccc3s2)c1)N1CCC(O)C1 (centres undefined)	.	.	.	.	.	?	?	8.81µM*
COc1cccc(Nc2cc3c(cn2)CN(C(C)=O)CCN3)c1	-30.4%[70.6 µM]	?	?	3.3%[88.5 µM]	1.78µM*	?	?	9.04µM*
CCN1C(=O)CCN(S(=O)(=O)c2cccc3cccnc23)CC12CCOCC2	1.4%	3.2%	0.9%	-11.3%	i	.	.	.
COc1ccc([C@H]2C[C@@H](O)[C@@H](O)[C@@H]2NCc2cnc[nH]2)cc1	-4.7%[70.6 µM]	-11.3%[174 µM]	-7.1%[172 µM]	-29.1%[88.5 µM]	i	.	.	.
Cc1ccc(CN2C(=O)OC(c3cccc(NC(=O)c4ccc(C)cc4)c3)C2C(=O)NCC(C)C)cc1 (centres undefined)	?	-23.5%	?	3.8%	7.08µM*	13.0%	11.1µM*	?
Cc1ccc(NC(=O)Nc2cccn3nc(C)nc23)cc1	-8.1%	?	?	?	7.94µM*	?	16.7%	?
Cc1ccccc1N1CCN(C2CCCN(Cc3ccc(C#CC(C)(C)O)cc3)C2)CC1 (centres undefined)	-2.8%	-21.6%	?	i	i	.	.	.
O=C(NCc1ccc(F)cc1)C1CCN(C(=O)c2ncn3c2COC(c2ccccc2)C3)CC1 (centres undefined)	-0.2%	-12.8%	-6.5%	i	14.1µM*	15.6%	?	5.56µM*
COc1ccc(C(=O)N2CCC(N3CC4CC(C3)[C@H]3CCCC(=O)N3C4)CC2)c(OC)c1 (some centres undefined)	-3.0%	i	-2.3%	-0.1%	i	.	.	.
COc1ccc(-c2cc(N3CCCC(NC(=O)c4cccc5[nH]ccc45)C3)n[nH]2)cc1 (centres undefined)	-25.5%	35.5µM*	44.7µM*	?	14.1µM*	14.5%	7.5%	?
COc1ccc(-c2nc3ccccc3s2)cc1NC(=O)c1ccccc1OC	.	.	.	.	.	17.8%	10.5%	?
COc1ccc(-c2cn3nc(SCC(=O)Nc4cc(C)cc(C)c4)ccc3n2)cc1	.	.	.	.	.	15.0%	12.3%	?
CCOc1ccc(-c2cc3c(=O)n(CCNC(=O)c4cccc(C#N)c4)ccn3n2)cc1	-1.3%	2.6%	2.3%	2.6%	0.794µM*	26.2%	15.0%	?
O=C(Nc1ccc([C@H]2OCC(=O)N(Cc3ccncc3)[C@@H]2CO)cc1)c1ccc(C(F)(F)F)cc1	?	?	20µM*	-42.1%	12.6µM*	19.2%	14.3%	?
CCOc1ccc(C(=O)Nc2onc3c2CCCC3)cc1	.	.	.	.	.	?	7µM*	1.97µM*
SMILES	NPR1 antag	NIH3T3 tox	HEK293 tox	GPT2 inhibitor	FLuc inh-1	FLuc SDR -ATP	FLuc SDR ATP	FLuc inh-2
Nc1ncnc2c1ncn2[C@H]1O[C@H](CO)[C@@H](O)[C@@H]1O	.	.	.	.	.	11.5%	10.2%	2.4%
Cc1cc(-c2cc3c(cn2)CN(Cc2ccccc2O)CCN3)ccn1	?	?	?	-5.0%[88.5 µM]	5.62µM*	21.0%[49.3 µM]	13.0%[49.3 µM]	?
Cc1c(Cl)cccc1-n1nnc(-c2nc(-c3ccc4c(c3)OCO4)no2)c1C	.	.	.	.	.	18.0%	15.9%	11.1µM*
C[S+](=O)([O-])CCn1ncc2cc(OCc3cccc(-c4ccccc4O)c3)ccc21	31.6µM*	?	35.5µM*	1.6%[88.5 µM]	3.98µM*	18.9%[49.3 µM]	16.1%[49.3 µM]	14.3µM*
COc1ccc(-c2cc(N3CCCC(NC(=O)c4c[nH]c5ccccc45)C3)n[nH]2)cc1 (centres undefined)	-20.3%	?	?	-23.4%	10µM*	17.0%	10.4%	?
Oc1ccccc1-c1cnc2n[nH]c(-c3ccc4c(c3)OCO4)c2n1	-18.6%[70.6 µM]	?	?	-7.5%[88.5 µM]	?	.	.	.
COc1ccc(CNC(=O)N2CC(n3cc(C(=O)NCC4CC4)nn3)C2)cc1	.	-2.9%	4.0%	i	.	.	.	.
Cc1ccc(-n2ncc3c(N4CCCCCC4)ncnc32)cc1	.	.	.	.	.	1.76µM*	0.881µM*	0.197µM*
O=c1c2nc(N3CCC(c4ccccc4)CC3)ccc2ncn1C1CC1	?	?	89.1µM*	-1.7%[88.5 µM]	1.41µM*	20.2µM*	?	3.6µM*
CNC(=O)c1cccc2c1CCN2C(=O)Nc1ccc(C)cc1	6.31µM*	?	-26.1%	i	0.398µM*	11.1µM*	0.442µM*	0.351µM*
COc1ccc(Cn2c(=O)c(C(=O)N3CCN(C(=O)c4ccc(F)cc4)CC3)nc3cccnc32)cc1	.	?	-23.0%	0.3%	.	.	.	.
CCCOc1cccc(C(=O)Nc2ccc(-c3nc4ccccc4s3)c(Cl)c2)c1	.	.	.	.	.	9.5%	8.7%	?
Cn1ccnc1CN1CCNc2cc(Nc3ccccc3)ncc2C1	-13.8%[70.6 µM]	?	?	-4.6%[88.5 µM]	4.47µM*	25.9%[49.3 µM]	17.4%[49.3 µM]	?
